Source: PubChem BioAssay (Tox21)
“And” between values parts separate entries of the source, which are not always exact repeats. Equal entries are not always repeated. Results filed as inconclusive are left out. A number with no mark means an inactive call. The source made the active and inactive calls. The call rests on the fitted dose curve; in most records, active means well fitted cell-killing curve with a large enough effect in the repeat runs; inconclusive means weak or mixed curves; inactive means no such curve, though single readings can be large or run the other way. Positions of bridges follow the written chain, without caps; N, C: chain ends. Non-standard residues stand in square brackets, D forms with d. Residues, ends and D or L forms follow the SMILES beside them. *: point of attachment. X1 = CC[C@@H](C)[C@@H](N)C1=N[C@H](C(=O)*)CS1; d(aIle) = CC[C@H](C)[C@@H](N)C(=O)O; dOrn = NCCC[C@@H](N)C(=O)O
On the % scale 0 is the no-effect control and ±100 the full control effect.

Assay: qHTS assay for identifying genotoxic compounds that show differential cytotoxicity against isogenic chicken DT40 cell lines with known DNA damage response pathways - Rad54/Ku70 mutant cell line (AID 743015); further: nearly all actives have a fitted effect of over 60% in size; further: potency means the concentration at half of the fitted maximal effect
Settings: DT40 Rad54/Ku70 mutant viability, CellTiter-Glo, 40 h; series mostly up to 66.8 µM; activity change, negative = cytotoxicity: at the top concentration
For CCN1CCCC1CNC(=O)c1cc(S(=O)(=O)CC)ccc1OC (configuration not stated), the Potency was “inactive”.
In the case of Nc1nc(NC2CC2)c2ncn([C@@H]3C=C[C@@H](CO)C3)c2n1, the “activity change, negative = cytotoxicity” value is reported as -3.37%.
With Cc1cc(N)c2ccccc2[n+]1CCCCCCCCCC[n+]1c(C)cc(N)c2ccccc21 the Potency was 2.85 µM (active).
For CC[C@@H](C)[C@H](N)C(=O)O, the “activity change, negative = cytotoxicity” value was 5.28%.
With CCCCCCCCCCCCN1CCCC1=O the Potency was 30.6 µM (active).
With CC1(C)C[C@@H]1C(=O)N/C(=C\CCCCSC[C@H](N)C(=O)O)C(=O)O the “activity change, negative = cytotoxicity” value was 7.65%.
In the case of CC12CCC(C[N+](C)(CCC[N+](C)(C)C)C1)C2(C)C (configuration not stated), the “activity change, negative = cytotoxicity” value is reported as -0.244%.
With CC(C)(COP(=O)(O)OP(=O)(O)OC[C@H]1O[C@@H](n2cnc3c(N)ncnc32)[C@H](O)[C@@H]1OP(=O)(O)O)C(O)C(=O)NCCC(=O)NCCS (some centres not stated) the “activity change, negative = cytotoxicity” value was 15.2%.
For O=C1c2ccccc2-c2n[nH]c3cccc1c23, the Potency was 9.44 µM (active).
In the case of CO[C@H](C(=O)[C@@H](O)[C@@H](C)O)C1Cc2cc3cc(O[C@H]4C[C@@H](O[C@H]5C[C@@H](O)[C@H](O)[C@@H](C)O5)[C@@H](O)[C@@H](C)O4)c(C)c(O)c3c(O)c2C(=O)[C@H]1O[C@H]1C[C@@H](O[C@H]2C[C@@H](O[C@H]3C[C@](C)(O)[C@H](O)[C@@H](C)O3)[C@H](O)[C@@H](C)O2)[C@H](O)[C@@H](C)O1 (some centres not stated), the Potency is reported as 75 nM (active) and 33.5 nM (active).
In the case of CCOC(=O)Cc1ccc(-c2ccccc2)cc1, the “activity change, negative = cytotoxicity” value is reported as 1.13%.
For CC(=O)O[C@H]1C[C@@H]2CC[C@@H]3[C@H](CC[C@@]4(C)[C@H]3C[C@H]([N+]3(C)CCCCC3)[C@@H]4OC(C)=O)[C@@]2(C)C[C@@H]1[N+]1(C)CCCCC1, the “activity change, negative = cytotoxicity” value was -1.88%.
For O=C1c2c(O)cccc2[C@H]([C@@H]2O[C@H](CO)[C@@H](O)[C@H](O)[C@H]2O)c2cc(CO)cc(O)c21, the Potency was “inactive”.
In the case of O=C(O)CCCC/C=C(\c1ccccc1)c1cccnc1, the “activity change, negative = cytotoxicity” value is reported as 14.2%.
With CC[C@@H](C)[C@@H](N)C1=N[C@H](C(=O)N[C@@H](CC(C)C)C(=O)N[C@@H](CCC(=O)O)C(=O)N[C@@H](C(=O)N[C@@H]2CCCCNC(=O)[C@@H](CC(N)=O)NC(=O)[C@@H](CC(=O)O)NC(=O)[C@@H](Cc3cnc[nH]3)NC(=O)[C@@H](Cc3ccccc3)NC(=O)[C@@H]([C@H](C)CC)NC(=O)[C@@H](CCCN)NC2=O)[C@@H](C)CC)CS1 (X1-LE[d(aIle)][dK][dOrn][dI][dF][dH][dD][dN]; lactam 4-C) the Potency was “inactive”.
With NC(=S)NS(=O)(=O)c1ccc(N)cc1 the “activity change, negative = cytotoxicity” value was -0.539%.
With CO[C@H]1C[C@@H]2CC[C@@H](C)[C@@](O)(O2)C(=O)C(=O)N2CCCC[C@H]2C(=O)O[C@H]([C@H](C)C[C@@H]2CC[C@@H](O)[C@H](OC)C2)CC(=O)[C@H](C)C=C(C)[C@@H](O)[C@@H](OC)C(=O)[C@H](C)C[C@H](C)/C=C/C=CC=C1C the Potency was 3.3 nM (active) and 5.3 nM (active).
In the case of CC(=O)[C@]1(O)Cc2c(O)c3c(c(O)c2[C@@H](O[C@H]2C[C@H](N)[C@H](O)[C@H](C)O2)C1)C(=O)c1ccccc1C3=O, the Potency is reported as 0.0033 µM (active).
For O=C1[O][Bi][O]c2ccccc21, the “activity change, negative = cytotoxicity” value was 0.292%.
In the case of N=C(N)n1cccn1, the “activity change, negative = cytotoxicity” value is reported as -0.279%.
In the case of C=CC[N+]1([C@H]2C[C@H]3[C@@H]4CC[C@H]5C[C@H](O)[C@@H](N6CCOCC6)C[C@]5(C)[C@H]4CC[C@]3(C)[C@H]2OC(C)=O)CCCC1, the “activity change, negative = cytotoxicity” value is reported as 2.21%.
In the case of CCc1ncnc2cc(OC)c(OC)cc12, the “activity change, negative = cytotoxicity” value is reported as -1.75%.
For C=CC1=C(C(=O)O)N2C(=O)[C@@H](NC(=O)/C(=N\O)c3csc(N)n3)[C@H]2SC1 (stereo in doubt), the Potency was “inactive”.
In the case of CC(=O)N[C@@H](C=O)[C@H](O)[C@H](O)[C@@H](O)CO, the Potency is reported as “inactive”.
With CNCC(=O)N[C@@H](CCCN=C(N)N)C(=O)N[C@H](C(=O)N[C@@H](Cc1ccc(O)cc1)C(=O)N[C@H](C(=O)N[C@@H](Cc1cnc[nH]1)C(=O)N1CCC[C@H]1C(=O)N[C@@H](C)C(=O)O)C(C)C)C(C)C the “activity change, negative = cytotoxicity” value was 12.7%.
With CCCOC(=O)c1ccccc1O the “activity change, negative = cytotoxicity” value was 3.69%.
In the case of CC(C)(S)C(=O)N[C@@H](CS)C(=O)O, the Potency is reported as “inactive”.
In the case of CCCCCCCC/C=C\CCCCCCCC(=O)N(CCO)CCO, the Potency is reported as 13.6 µM (active).
For Oc1ccc(Cl)cc1C1CCCC1, the Potency was 27.3 µM (active).
In the case of O=C(O)/C=C/C(=O)Nc1ccc(S(=O)(=O)Nc2nccs2)cc1, the “activity change, negative = cytotoxicity” value is reported as 2.98%.
For N#Cc1c(N(CC(=O)O)CC(=O)O)sc(C(=O)O)c1CC(=O)O, the “activity change, negative = cytotoxicity” value was 6.48%.
With N[C@@H](Cc1ccc(O)c(O)c1)C(=O)O the “activity change, negative = cytotoxicity” value was 0.99%.
With CC(C)c1ccc2sc3ccccc3c(=O)c2c1 the Potency was 54.5 µM (active).

Assay: qHTS assay to identify small molecule antagonists of the androgen receptor (AR) signaling pathway - cell viability counter screen (AID 743033; further: nearly all actives have a fitted effect of over 45% in size)
Settings: AR-bla HEK293 viability, CellTiter-Glo luminescence, 16 h; series mostly up to 58.5 µM; activity change, negative = cytotoxicity: at the top concentration
With CCN1CCCC1CNC(=O)c1cc(S(=O)(=O)CC)ccc1OC (configuration not stated) the Potency was “inactive”.
For Nc1nc(NC2CC2)c2ncn([C@@H]3C=C[C@@H](CO)C3)c2n1, the “activity change, negative = cytotoxicity” value was 2.25%.
In the case of CC[C@@H](C)[C@H](N)C(=O)O, the “activity change, negative = cytotoxicity” value is reported as -6.57%.
With CCCCCCCCCCCCN1CCCC1=O the “activity change, negative = cytotoxicity” value was -12.8%.
In the case of CC1(C)C[C@@H]1C(=O)N/C(=C\CCCCSC[C@H](N)C(=O)O)C(=O)O, the Potency is reported as “inactive”.
In the case of CC12CCC(C[N+](C)(CCC[N+](C)(C)C)C1)C2(C)C (configuration not stated), the “activity change, negative = cytotoxicity” value is reported as 1.05%.
For CC(C)(COP(=O)(O)OP(=O)(O)OC[C@H]1O[C@@H](n2cnc3c(N)ncnc32)[C@H](O)[C@@H]1OP(=O)(O)O)C(O)C(=O)NCCC(=O)NCCS (some centres not stated), the “activity change, negative = cytotoxicity” value was -17.2%.
In the case of O=C1c2ccccc2-c2n[nH]c3cccc1c23, the “activity change, negative = cytotoxicity” value is reported as 0.0552%.
In the case of CO[C@H](C(=O)[C@@H](O)[C@@H](C)O)C1Cc2cc3cc(O[C@H]4C[C@@H](O[C@H]5C[C@@H](O)[C@H](O)[C@@H](C)O5)[C@@H](O)[C@@H](C)O4)c(C)c(O)c3c(O)c2C(=O)[C@H]1O[C@H]1C[C@@H](O[C@H]2C[C@@H](O[C@H]3C[C@](C)(O)[C@H](O)[C@@H](C)O3)[C@H](O)[C@@H](C)O2)[C@H](O)[C@@H](C)O1 (some centres not stated), the “activity change, negative = cytotoxicity” value is reported as -14.9%.
With CCOC(=O)Cc1ccc(-c2ccccc2)cc1 the “activity change, negative = cytotoxicity” value was 16.2%.
With CC(=O)O[C@H]1C[C@@H]2CC[C@@H]3[C@H](CC[C@@]4(C)[C@H]3C[C@H]([N+]3(C)CCCCC3)[C@@H]4OC(C)=O)[C@@]2(C)C[C@@H]1[N+]1(C)CCCCC1 the “activity change, negative = cytotoxicity” value was 3.26%.
In the case of CC1CCCCN1CCCOC(=O)c1ccccc1 (configuration not stated), the “activity change, negative = cytotoxicity” value is reported as 5.44%.
With O=C(O)CCCC/C=C(\c1ccccc1)c1cccnc1 the “activity change, negative = cytotoxicity” value was 2.16%.
With CC[C@@H](C)[C@@H](N)C1=N[C@H](C(=O)N[C@@H](CC(C)C)C(=O)N[C@@H](CCC(=O)O)C(=O)N[C@@H](C(=O)N[C@@H]2CCCCNC(=O)[C@@H](CC(N)=O)NC(=O)[C@@H](CC(=O)O)NC(=O)[C@@H](Cc3cnc[nH]3)NC(=O)[C@@H](Cc3ccccc3)NC(=O)[C@@H]([C@H](C)CC)NC(=O)[C@@H](CCCN)NC2=O)[C@@H](C)CC)CS1 (X1-LE[d(aIle)][dK][dOrn][dI][dF][dH][dD][dN]; lactam 4-C) the Potency was “inactive”.
For NC(=S)NS(=O)(=O)c1ccc(N)cc1, the “activity change, negative = cytotoxicity” value was 2.1%.
For O=C1[O][Bi][O]c2ccccc21, the “activity change, negative = cytotoxicity” value was -3.32%.
In the case of N=C(N)n1cccn1, the “activity change, negative = cytotoxicity” value is reported as 4.67%.
For C=CC[N+]1([C@H]2C[C@H]3[C@@H]4CC[C@H]5C[C@H](O)[C@@H](N6CCOCC6)C[C@]5(C)[C@H]4CC[C@]3(C)[C@H]2OC(C)=O)CCCC1, the “activity change, negative = cytotoxicity” value was 10.2%.
In the case of CCc1ncnc2cc(OC)c(OC)cc12, the “activity change, negative = cytotoxicity” value is reported as -1.59%.
With CC(=O)N[C@@H](C=O)[C@H](O)[C@H](O)[C@@H](O)CO the Potency was “inactive”.
In the case of CCCOC(=O)c1ccccc1O, the “activity change, negative = cytotoxicity” value is reported as 4.45%.
In the case of CC(C)(S)C(=O)N[C@@H](CS)C(=O)O, the Potency is reported as “inactive”.
In the case of N#Cc1c(N(CC(=O)O)CC(=O)O)sc(C(=O)O)c1CC(=O)O, the “activity change, negative = cytotoxicity” value is reported as -17%.
For N[C@@H](Cc1ccc(O)c(O)c1)C(=O)O, the “activity change, negative = cytotoxicity” value was 17.5%.
